Results published in the antibiotic and cytotoxicity screens of Wong et al. (2023).
About 3,300 (8.5%) of roughly 39,000 compounds were called active. The sample as a whole holds a higher share of actives than the screen did.

Tested on: HepG2
Experiment: cytotoxicity call (relative viability < 0.9)
Details: 10 µM

Q: With `CN(C)CCCNC(=O)C[C@@H]1CC[C@@H]2[C@@H](COc3ccc(NC(=O)c4ccccc4F)cc3C(=O)N2C)O1` as the compound, how does the cytotoxicity call read?
A: inactive

Q: Which cytotoxicity call does the source give for `COCC(=O)Nc1ccc2c(c1)C(=O)N(C)[C@H]1CC[C@@H](CC(=O)NCc3ccc(OC)cc3)O[C@@H]1CO2` here?
A: inactive

Q: Which cytotoxicity call does the source give for `COc1ccc(CN(C)C[C@H]2OCCCC[C@H](C)Oc3ccc(NS(=O)(=O)c4ccccc4)cc3C(=O)N([C@H](C)CO)C[C@H]2C)cc1` here?
A: inactive

Q: Which cytotoxicity call does the source give for `CCNC(=O)C[C@@H]1CC[C@@H]2[C@H](COC[C@H](O)CN2S(=O)(=O)c2ccc(Oc3ccccc3)cc2)O1` here?
A: inactive

Q: Which cytotoxicity call does the source give for `Cc1noc(C)c1S(=O)(=O)N(C)C[C@H]1Oc2ccc(NS(=O)(=O)c3ccccc3)cc2CC(=O)N([C@H](C)CO)C[C@H]1C` here?
A: inactive

Q: How did the cytotoxicity call turn out when `CCCC(=O)Nc1ccc2c(c1)C(=O)N(C)C[C@@H](OC)[C@H](C)CN(Cc1ccc(-c3ccccn3)cc1)[C@@H](C)CO2` was run?
A: inactive

Q: `C[C@@H]1CCCCO[C@H](CN(C)Cc2ccc(C(F)(F)F)cc2)[C@H](C)CN([C@@H](C)CO)C(=O)c2cc(NC(=O)Nc3ccc(F)cc3)ccc2O1` was tested. Which cytotoxicity call did it give?
A: active

Q: For `C[C@@H]1CN([C@@H](C)CO)C(=O)c2cc(NS(=O)(=O)c3ccc(Cl)cc3)ccc2O[C@@H](C)CCCCO[C@H]1CN(C)Cc1ccc2c(c1)OCO2`, which cytotoxicity call is on record?
A: active

Q: Which cytotoxicity call does the source give for `C[C@@H]1O[C@@H](O[C@@H]2[C@@H](O)[C@@H](O[C@@H]3O[C@@H](CO)[C@H](O)[C@H]3O)[C@H](OC(=O)[C@]34CCC(C)(C)C[C@H]3C3=CC[C@H]5[C@@]6(C)C[C@H](O)[C@H](O[C@@H]7O[C@@H](C)[C@H](O)[C@@H](O[C@@H]8OC[C@@H](O)[C@H](O)[C@H]8O[C@@H]8O[C@H](CO)[C@@H](O)[C@H](O)[C@H]8O)[C@H]7O)[C@@](C)(CO)[C@@H]6CC[C@@]5(C)[C@]3(C)C[C@H]4O)O[C@H]2C)[C@H](O)[C@H](O)[C@H]1O` here?
A: active

Q: `Cc1ccc(CNc2ccc3c(c2)ncn3C2CCCCC2)cc1` was tested. Which cytotoxicity call did it give?
A: inactive

Q: With `COC1C(O)CC(=O)OC(C)CC=CC=CC(OC2CCC(N(C)C)C(C)O2)C(C)CC(CC=O)C1OC1OC(C)C(OC2CC(C)(O)C(O)C(C)O2)C(N(C)C)C1O` (stereo unspecified) as the compound, how does the cytotoxicity call read?
A: active

Q: How did the cytotoxicity call turn out when `C[C@@H]1CN([C@H](C)CO)C(=O)c2cc(NC(=O)Nc3cccc4ccccc34)ccc2O[C@@H](C)CCCCO[C@H]1CN(C)Cc1ccccc1` was run?
A: active

Q: How did the cytotoxicity call turn out when `C[C@@H]1CCCCO[C@@H](CN(C)Cc2ccccc2)[C@@H](C)CN([C@@H](C)CO)C(=O)c2cc(NC(=O)Nc3ccc(F)cc3)ccc2O1` was run?
A: inactive

Q: Which cytotoxicity call does the source give for `CC1CCC2(C(=O)O)CCC3(C)C(=CCC4C5(C)CCC(O)C(C)(C)C5CCC43C)C2C1C` (stereo unspecified) here?
A: active

Q: How did the cytotoxicity call turn out when `C[C@@H]1CCCCO[C@H](CN(C)Cc2ccc(Cl)c(Cl)c2)[C@@H](C)CN([C@@H](C)CO)C(=O)c2cc(NC(=O)Cc3ccccc3)ccc2O1` was run?
A: inactive

Q: For `COc1ccc(NC(=O)Nc2ccc3c(c2)C(=O)N([C@@H](C)CO)C[C@H](C)[C@H](CN(C)S(=O)(=O)c2ccc(OC)cc2)OCCCC[C@@H](C)O3)cc1`, which cytotoxicity call is on record?
A: inactive

Q: How did the cytotoxicity call turn out when `O=C(C[C@@H]1CC[C@@H](NC(=O)CN2CCOCC2)[C@H](CO)O1)NCCc1ccccc1` was run?
A: inactive

Q: Which cytotoxicity call does the source give for `COc1ccc(-c2oc3cc(O[C@@H]4O[C@@H](C)[C@H](O)[C@@H](O)[C@H]4O)cc(O)c3c(=O)c2O[C@@H]2O[C@H](CO)[C@@H](O)[C@H](O)[C@H]2O)cc1` here?
A: inactive

Q: How did the cytotoxicity call turn out when `O[C@H]1[C@H](O)[C@@H](O)[C@H](O)[C@@H](O)[C@H]1O` was run?
A: inactive

Q: With `CC(C)NC(=O)Nc1ccc2c(c1)C(=O)N([C@@H](C)CO)C[C@H](C)[C@@H](CN(C)C(=O)C1CCCCC1)OCCCC[C@H](C)O2` as the compound, how does the cytotoxicity call read?
A: inactive

Q: How did the cytotoxicity call turn out when `C[C@H](CO)N1C[C@H](C)[C@@H](CN(C)Cc2ccc(Cl)c(Cl)c2)Oc2ccc(NC(=O)CCC(F)(F)F)cc2CC1=O` was run?
A: inactive

Q: Which cytotoxicity call does the source give for `CC[C@@H](C)CCCCC(=O)N[C@@H](CCN)C(=O)N[C@H](C(=O)N[C@@H](CCN)C(=O)N[C@H]1CCNC(=O)[C@H]([C@@H](C)O)NC(=O)[C@H](CCN)NC(=O)[C@H](CCN)NC(=O)[C@H](CC(C)C)NC(=O)[C@@H](Cc2ccccc2)NC(=O)[C@@H](CCN)NC1=O)[C@@H](C)O` here?
A: inactive

Q: For `NCCC1=CSC2=NCCN12`, which cytotoxicity call is on record?
A: inactive

Q: `C=CC[C@H](CC(=O)NCCO)C(=O)NC[C@H](OC(=O)[C@@H](CC=C)CC(=O)OC(C)(C)C)c1ccccc1` was tested. Which cytotoxicity call did it give?
A: inactive

Q: With `C[C@@H]1CN([C@H](C)CO)S(=O)(=O)c2ccc(C#Cc3ccncc3)cc2O[C@H]1CN(C)C(=O)C1CCOCC1` as the compound, how does the cytotoxicity call read?
A: active

Q: For `Nc1ncnc2nc[nH]c12`, which cytotoxicity call is on record?
A: inactive

Q: With `O=C(NO)c1cccc(C(=O)N/N=C/[C@H](O)[C@@H](O)[C@H](O)[C@H](O)CO[C@H]2O[C@H](CO)[C@H](O)[C@H](O)[C@H]2O)c1` as the compound, how does the cytotoxicity call read?
A: inactive

Q: For `COC(=O)c1c(C)cc(OC)cc1O`, which cytotoxicity call is on record?
A: inactive

Q: With `O=C(C[C@H]1C=C[C@@H](NC(=O)CN2CCOCC2)[C@H](CO)O1)NCCc1ccccc1` as the compound, how does the cytotoxicity call read?
A: inactive

Q: How did the cytotoxicity call turn out when `O=C(C[C@H]1CC[C@@H]2[C@H](COC[C@H](O)CN2C(=O)c2cnccn2)O1)N1CCN(c2ccccc2)CC1` was run?
A: inactive

Q: Which cytotoxicity call does the source give for `Cc1noc(C)c1NC(=O)N(C)C[C@@H]1OCCCC[C@H](C)Oc2ccc(NS(=O)(=O)c3ccc(F)cc3)cc2C(=O)N([C@@H](C)CO)C[C@@H]1C` here?
A: inactive

Q: Which cytotoxicity call does the source give for `Cc1noc(C)c1S(=O)(=O)N(C)C[C@@H]1OCCCC[C@@H](C)Oc2ccc(NC(=O)Nc3cccc4ccccc34)cc2C(=O)N([C@@H](C)CO)C[C@H]1C` here?
A: inactive

Q: For `Cc1ccc(S(=O)(=O)Nc2ccc3c(c2)C(=O)N([C@H](C)CO)C[C@@H](C)[C@@H](CN(C)Cc2ccc(Oc4ccccc4)cc2)O3)cc1`, which cytotoxicity call is on record?
A: active

Q: With `CNC(=O)CN(C#N)c1nc(C)cc(C)n1` as the compound, how does the cytotoxicity call read?
A: inactive

Q: How did the cytotoxicity call turn out when `C[C@H](CO)N1C[C@H](C)[C@@H](CN(C)CC2CCCCC2)Oc2c(NC(=O)CCCCCC(=O)Nc3ccccc3N)cccc2C1=O` was run?
A: inactive

Q: How did the cytotoxicity call turn out when `COc1ccc(S(=O)(=O)N(C)C[C@H]2OCCCC[C@@H](C)Oc3ccc(NC(=O)c4ccccc4)cc3C(=O)N([C@@H](C)CO)C[C@@H]2C)cc1` was run?
A: inactive

Q: How did the cytotoxicity call turn out when `COc1ccc(-c2coc3cc(OC)cc(OC)c3c2=O)cc1` was run?
A: inactive

Q: With `C[C@H](CO)N1C[C@H](C)[C@@H](CN(C)S(=O)(=O)c2ccc(Cl)cc2)Oc2ccc(NC(=O)Cn3cnnn3)cc2C1=O` as the compound, how does the cytotoxicity call read?
A: inactive

Q: Which cytotoxicity call does the source give for `C[C@@H]1CCCCO[C@H](CN(C)C(=O)NC2CCCCC2)[C@H](C)CN([C@@H](C)CO)C(=O)c2cc(NC(=O)C3CCCCC3)ccc2O1` here?
A: inactive

Q: For `COC(=O)[C@@H]1N2C(=O)[C@@H](N3C[C@](C)(OC)O[C@@H](Cc4ccccc4)[C@H]3/C=C/C3CC3)[C@H]2SC1(C)C`, which cytotoxicity call is on record?
A: inactive

Q: How did the cytotoxicity call turn out when `C[C@@H]1CN([C@@H](C)CO)C(=O)c2cc(NC(=O)Cc3ccccc3)ccc2O[C@@H]1CN(C)Cc1ccc(Oc2ccccc2)cc1` was run?
A: active

Q: Which cytotoxicity call does the source give for `C[C@@H]1CN([C@@H](C)CO)C(=O)Cc2cc(NC(=O)Nc3ccc(C(F)(F)F)cc3)ccc2O[C@H]1CN(C)Cc1ccc(C(=O)O)cc1` here?
A: inactive

Q: `CN(C)C(=O)CN1CCC2(CC1)CN(CCn1cccn1)C(=O)CO2` was tested. Which cytotoxicity call did it give?
A: inactive

Q: With `C=CC[C@H](CC(=O)N(CCO)Cc1ccccc1)C(=O)N[C@H](COC(=O)[C@@H](CC=C)CC(=O)OC(C)(C)C)Cc1c[nH]c2ccccc12` as the compound, how does the cytotoxicity call read?
A: inactive

Q: With `C[C@H]1CCCCO[C@H](CN(C)C(=O)NC2CCCCC2)[C@@H](C)CN([C@@H](C)CO)C(=O)c2cc(NC(=O)NC3CCCCC3)ccc2O1` as the compound, how does the cytotoxicity call read?
A: inactive

Q: For `C[C@H](CO)N1C[C@H](C)[C@H](CN(C)Cc2ccc(C(F)(F)F)cc2)Oc2ccc(NC(=O)Nc3ccc4c(c3)OCO4)cc2C1=O`, which cytotoxicity call is on record?
A: inactive

Q: How did the cytotoxicity call turn out when `C[C@@H]1CCCCO[C@H](CN(C)C(=O)Nc2cccc3ccccc23)[C@H](C)CN([C@@H](C)CO)C(=O)c2cc(NC(=O)c3ccncc3)ccc2O1` was run?
A: inactive

Q: With `COc1ccc(NC(=O)N(C)C[C@H]2Oc3ccc(NC(=O)Nc4cccc5ccccc45)cc3CC(=O)N([C@H](C)CO)C[C@H]2C)cc1` as the compound, how does the cytotoxicity call read?
A: inactive

Q: With `C[C@@H]1CN([C@H](C)CO)C(=O)Cc2cc(NS(=O)(=O)c3ccc(Cl)cc3)ccc2O[C@H]1CN(C)Cc1ccc(-c2ccccc2)cc1` as the compound, how does the cytotoxicity call read?
A: inactive

Q: `C[C@@H]1CN([C@H](C)CO)C(=O)c2cc(NC(=O)Cn3cnnn3)ccc2O[C@H]1CN(C)Cc1ccc(Cl)c(Cl)c1` was tested. Which cytotoxicity call did it give?
A: inactive

Q: `CCCCCCCCCCCCCCCCCCOC[C@H](COP(=O)(O)O[C@H]1[C@@H](O)[C@@H](O)[C@@H](O)C[C@@H]1OC)OC` was tested. Which cytotoxicity call did it give?
A: inactive

Q: `C[C@H]1CN([C@@H](C)CO)C(=O)c2cccc(NC(=O)c3ccncc3)c2O[C@@H]1CN(C)Cc1ccc(-c2ccccc2)cc1` was tested. Which cytotoxicity call did it give?
A: inactive

Q: For `CN(C)CCCNC(=O)C[C@@H]1CC[C@H]2[C@@H](COC[C@@H](O)CN2S(=O)(=O)c2ccc(F)cc2)O1`, which cytotoxicity call is on record?
A: inactive

Q: For `C[C@@H]1CCCCO[C@H](CN(C)C(=O)Nc2ccc3c(c2)OCO3)[C@@H](C)CN([C@@H](C)CO)C(=O)c2cc(NS(=O)(=O)c3ccccc3)ccc2O1`, which cytotoxicity call is on record?
A: inactive

Q: For `COc1cccc(S(=O)(=O)Nc2ccc3c(c2)[C@@H]2C[C@@H](CC(=O)NCc4ccccc4F)O[C@@H](CO)[C@@H]2O3)c1`, which cytotoxicity call is on record?
A: active

Q: Which cytotoxicity call does the source give for `OC[C@H]1CC[C@@H]2O[C@H](CCc3ccc(C#CCc4ccccc4)cc3)[C@H](n3cc(-c4ccccc4)nn3)C[C@@H]2O1` here?
A: inactive

Q: For `C[C@H]1CCCCO[C@@H](CN(C)C(=O)NC2CCCCC2)[C@@H](C)CN([C@@H](C)CO)C(=O)c2cc(NC(=O)NC3CCCCC3)ccc2O1`, which cytotoxicity call is on record?
A: inactive

Q: `C[C@@H]1CCCCO[C@@H](CN(C)S(C)(=O)=O)[C@H](C)CN([C@H](C)CO)C(=O)c2cc(N(C)C)ccc2O1` was tested. Which cytotoxicity call did it give?
A: inactive

Q: For `C[C@H]1CN([C@@H](C)CO)C(=O)c2cc(NC(=O)Cn3cnnn3)ccc2O[C@H]1CN(C)Cc1ccccc1`, which cytotoxicity call is on record?
A: inactive

Q: `COc1ccc(C#Cc2ccc3c(c2)[C@]2(C(=O)N3)[C@H](C(=O)N3CCN(c4ncccn4)CC3)[C@H]3C(=O)O[C@H](c4ccccc4)[C@H](c4ccccc4)N3[C@@H]2c2ccccc2OCCO)cc1` was tested. Which cytotoxicity call did it give?
A: inactive

Q: With `O=c1c(O)c(-c2ccccc2)oc2cccc(O)c12` as the compound, how does the cytotoxicity call read?
A: inactive

Q: For `Cc1ccc(S(=O)(=O)N(C)C[C@@H]2Oc3ccc(NC(=O)C4CC4)cc3C(=O)N([C@@H](C)CO)C[C@@H]2C)cc1`, which cytotoxicity call is on record?
A: inactive

Q: For `C[C@@H]1CN([C@H](C)CO)C(=O)c2cc(NS(=O)(=O)c3cccs3)ccc2O[C@H]1CN(C)S(=O)(=O)c1cccs1`, which cytotoxicity call is on record?
A: active

Q: `O=C(C[C@@H]1CC[C@@H](NC(=O)Cc2ccccn2)[C@@H](CO)O1)NCCc1ccncc1` was tested. Which cytotoxicity call did it give?
A: inactive

Q: For `COc1ccc(CN(C)C[C@H]2Oc3c(NS(=O)(=O)c4cn(C)cn4)cccc3C(=O)N([C@H](C)CO)C[C@@H]2C)cc1`, which cytotoxicity call is on record?
A: inactive

Q: How did the cytotoxicity call turn out when `Cn1cnc(=O)c2ccccc21` was run?
A: inactive
